Bioassay records (PubChem BioAssay)
The full list was thinned out, with hits kept by preference.
Methyltransferases: Primary Screen for Target Class Profiling of Small Molecule Inhibitors of Methyltransferases. 25,000 tested, 3.9% active. calls only at 40 µM. purified enzyme, MTase-Glo SAH luminescence; hits give low values; call rule not given here
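Each enzyme was assayed with SAM and its substrate. SAH formation detected by MTase-Glo luminescence; single-point 40 uM screen[…].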
Starred values were filed as active, the others as inactive; ! = not confirmed by another sample. % is scaled to controls: 0 for no effect and ±100 for the full control effect.

How did O=C(Nc1ccc(F)cc1F)N1Cc2c(sc3c2CCCC3)-n2cccc2C1c1ccc(F)cc1 (stereo not drawn) do in these assays?
Methyltransferases: inactive

What do the screens show for `CCCNc1nc2c(-c3cccc(F)c3)nnn2c2ccc(Cl)cc12`?
Methyltransferases: inactive

Results for CCCn1c(=O)c2cc(Cl)ccc2n2c(SCC(=O)Nc3ccccc3OC)nnc12 ?
Methyltransferases: inactive

Results for COc1cc(/C=C/c2cn(-c3ccc(C(=O)O)cc3)nc2/C=C/c2ccc(O)c(OC)c2)ccc1O ?
Methyltransferases: active

What do the screens show for `CCCCNC(=O)CCn1ccc2cc(S(=O)(=O)N3CCCCC3)ccc21`?
Methyltransferases: inactive

What do the screens show for `O=C(Nc1ccccc1)c1cc2n(n1)CCN(C(=O)COc1ccccc1)C2`?
Methyltransferases: inactive

How did Cc1cc2c(cc3n2CC(C)(C(=O)NC2CCCCCC2)N(C(C)CCc2ccccc2)C3=O)o1 (stereo not drawn) do in these assays?
Methyltransferases: inactive

What do the screens show for `Cc1ccc2n1CCN(C(=O)Nc1ccc3c(c1)OCCO3)C2C(C)C` (stereo not drawn)?
Methyltransferases: inactive

What do the screens show for `COc1ccc(CN2C(=O)c3cc4sccc4n3CC2(C)C(=O)NC2CCCC(C)C2C)cc1` (stereo not drawn)?
Methyltransferases: inactive

Results for CCN1CCN(Cc2ccc(Nc3ncc(F)c(-c4cc(F)c5nc(C)n(C(C)C)c5c4)n3)nc2)CC1 ?
Methyltransferases: active

Results for CCCn1c(=O)c2ccc(C(=O)NC(C)C)cc2n2c(SCC(=O)Nc3ccc(C)cc3)nnc12 ?
Methyltransferases: inactive

What do the screens show for `CN(C)c1ccc(/C=C2\C(=O)Nc3ccccc32)cc1`?
Methyltransferases: active

What do the screens show for `COc1cc(C(CO)C(OC2OC(CO)C(O)C(O)C2O)c2ccc(O)c(OC)c2)ccc1O` (stereo not drawn)?
Methyltransferases: inactive

How did COc1ccc(Br)cc1CN1C(=O)c2ccc(-c3ccco3)n2CC1(C)C(=O)NCc1ccccc1 (stereo not drawn) do in these assays?
Methyltransferases: inactive

Results for CN1CCC(c2c[nH]c3ccc(NC(=O)c4ccc(F)cc4)cc23)CC1 ?
Methyltransferases: active

Results for CC1CCC(NC(=O)C2(c3ccccc3)Cn3c(cc4sccc43)C(=O)N2Cc2ccccc2)CC1 (stereo not drawn) ?
Methyltransferases: inactive

How did COc1cc(CC(=O)O)ccc1O do in these assays?
Methyltransferases: inactive

What do the screens show for `CCCCOc1ccc(CNC(=O)c2cc3n(n2)CC(C)(C(=O)NCc2ccc(C)cc2)N(C)C3=O)cc1` (stereo not drawn)?
Methyltransferases: inactive

How did Cc1ccc(C(=O)CSc2nnc3n(C)c(=O)c4ccc(C(=O)NC5CCCCC5)cc4n23)cc1 do in these assays?
Methyltransferases: inactive

How did COCCCNC(=O)C1(C)Cn2nc(-c3ccccc3)cc2C(=O)N1c1cc(OC)cc(OC)c1 (stereo not drawn) do in these assays?
Methyltransferases: inactive

How did CN1C(=O)c2ccccc2NC(=O)[C@]12O[C@@H]2c1cccc(O)c1 do in these assays?
Methyltransferases: inactive

How did COC(=O)c1cc2n(n1)CC(C)(C(=O)NC1CCCCCC1)N(c1ccc(C)c(C)c1)C2=O (stereo not drawn) do in these assays?
Methyltransferases: inactive

How did O=C(c1ccc2c(=O)nc3c(-c4ccccc4F)n[nH]n3c2c1)N1CCN(c2ccc(F)cc2)CC1 do in these assays?
Methyltransferases: inactive

Results for CC(C)Cn1c(=O)c2ccccc2n2c(SCc3ccc(Cl)cc3)nnc12 ?
Methyltransferases: inactive

What do the screens show for `COc1cccc(CN2C(=O)c3cc4sccc4n3CC2(C)C(=O)NC2CCCCC2C)c1OC` (stereo not drawn)?
Methyltransferases: inactive

How did Cc1cccc(Cn2nc3n(C(C)C)c(=O)c4ccc(C(=O)NC5CCCCC5)cc4n3c2=O)c1 do in these assays?
Methyltransferases: inactive

How did CCOC(=O)c1cc2n(n1)CC(C)(C(=O)NC1CCCC1)N(c1cccc(CC)c1)C2=O (stereo not drawn) do in these assays?
Methyltransferases: inactive

What do the screens show for `COC(=O)c1cc2n(n1)CC(C)(C(=O)NC1CCC(C)CC1)N(c1ccc(C)cc1Cl)C2=O` (stereo not drawn)?
Methyltransferases: inactive

Results for O=C(CCc1nnc2n(CCc3ccccc3)c(=O)c3ccccc3n12)N1CCN(c2ncccn2)CC1 ?
Methyltransferases: inactive

What do the screens show for `CC(C)CCNC(=O)c1cc2n(n1)CC(C)(C(=O)NC1CCCCCC1)N(C)C2=O` (stereo not drawn)?
Methyltransferases: inactive

How did COc1cccn(CC(=O)N2CCN(c3ccccc3C#N)CC2)c1=O do in these assays?
Methyltransferases: inactive

How did c1ccc(-c2oc3ncnc(NC[C@@H]4CCCO4)c3c2-c2ccccc2)cc1 do in these assays?
Methyltransferases: active

Results for CN1CCC(CNc2ccc3ncc(-c4cccc(OC(F)(F)F)c4)n3n2)CC1 ?
Methyltransferases: active!

How did CCOC(=O)c1cc2n(n1)CC(C)(C(=O)NC1CCC(C)CC1)N(Cc1cccc(C)c1)C2=O (stereo not drawn) do in these assays?
Methyltransferases: inactive

How did CCC(C)NC(=O)c1ccc2c(=O)n(Cc3ccccc3)c3nn(Cc4cccc(F)c4)c(=O)n3c2c1 (stereo not drawn) do in these assays?
Methyltransferases: inactive

How did CC(C)CCn1c(=O)c2ccc(C(=O)NC3CCCC3)cc2n2c(=O)n(CC(=O)Nc3ccccc3)nc12 do in these assays?
Methyltransferases: inactive

What do the screens show for `C=C(C)C1Cc2cc(C(=O)OC3OC(CO)C(O)C(O)C3O)ccc2O1` (stereo not drawn)?
Methyltransferases: active

How did C=CC(C)(CC/C=C(\C)CC/C=C(\C)CC(O)/C=C(\C)C(=O)O)O[C@@H]1O[C@H](CO)[C@@H](O)[C@H](O)[C@H]1O[C@@H]1O[C@H](CO)[C@@H](O)[C@H](O)[C@H]1O (stereo partly drawn) do in these assays?
Methyltransferases: inactive

What do the screens show for `CCc1ccc(CN2C(=O)c3c(C(=O)OC)ncn3CC2(C)C(=O)NC2CCCCCC2)cc1` (stereo not drawn)?
Methyltransferases: inactive

What do the screens show for `Cc1nnc(-c2cc(-c3ccccc3Oc3ccccc3)ccn2)n1C`?
Methyltransferases: inactive

What do the screens show for `O=C1c2cc3occc3n2CC(C(=O)NC2CCCCCCC2)(c2ccccc2)N1Cc1ccccc1` (stereo not drawn)?
Methyltransferases: inactive

Results for O=C1CN(Cc2ccccc2Cl)S(=O)(=O)c2ccccc2N1Cc1ccc(F)cc1 ?
Methyltransferases: inactive

What do the screens show for `O=C(Cn1ccc2cc(S(=O)(=O)N3CCCCC3)ccc21)NCCc1ccco1`?
Methyltransferases: inactive

How did Cc1ccc(N2C(=O)CSc3c(c4ccccc4n3C)C2C(=O)NCCC(C)C)cc1Cl (stereo not drawn) do in these assays?
Methyltransferases: inactive

Results for CCOc1ccccc1CNC(=O)c1cc2n(n1)CC(C)(C(=O)NCc1ccccc1)N(C)C2=O (stereo not drawn) ?
Methyltransferases: inactive

What do the screens show for `Cc1nnc(N2CCC3(CCC(=O)N(CCCN(C)C)C3)CC2)c2ccccc12`?
Methyltransferases: inactive

How did CCN(CC)CCCCCCNc1cc(OC)cc2c(C)ccnc12 do in these assays?
Methyltransferases: active
